# D2 PAM-1: positive allosteric modulators of human D2 dopamine receptor; AID 485347; P14416; HEK293 T-REx D2, calcium flux, EC20 dopamine potentiation; potentiation, % at 10 µM; 0.34% of 340,000 active;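 active = potentiation over 3 SD above the plate norm, cut at about 30% in these data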
# Target sequence (P14416 whole entry, looked up): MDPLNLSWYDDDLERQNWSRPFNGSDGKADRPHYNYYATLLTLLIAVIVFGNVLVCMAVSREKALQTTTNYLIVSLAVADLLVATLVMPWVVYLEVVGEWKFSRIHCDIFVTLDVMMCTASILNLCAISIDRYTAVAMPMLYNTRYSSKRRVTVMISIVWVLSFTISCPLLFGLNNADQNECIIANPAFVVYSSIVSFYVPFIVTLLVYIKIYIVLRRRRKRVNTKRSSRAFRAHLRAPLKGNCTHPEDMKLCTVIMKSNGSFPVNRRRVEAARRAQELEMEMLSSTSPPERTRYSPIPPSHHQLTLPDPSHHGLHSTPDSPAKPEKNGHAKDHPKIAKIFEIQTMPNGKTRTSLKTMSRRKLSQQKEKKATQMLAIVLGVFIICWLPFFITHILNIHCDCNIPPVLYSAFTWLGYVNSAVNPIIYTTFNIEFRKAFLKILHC
#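 Potentiation of an EC20 dopamine calcium response measured kinetically over 180 s, after a preceding 180 s compound-only read flagging agonists. Cells: inducible Hek293 Trex D2 line, 4000/well, cultured overnight at 30 C before dye loading.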
# D2 ag-1: activates the human D2 dopamine receptor | P14416 | HEK293 T-REx D2 cells, calcium flux agonist mode | activation, % at 2 µM | 0.53% of 340,000 active;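 active = activation over 3 SD above normal in the single-dose calcium agonist read, cut at about 30% in these data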
#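 Agonism scored from kinetic calcium signal (1 read/sec, 180 s) following compound pin transfer, after a 10 s baseline. Cells: HEK293 Trex line expressing inducible D2 receptor coupled to calcium, dye-loaded after overnight culture at 30 C.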
# D2 antagonist: antagonists of human D2 dopamine receptor | HEK293 TREx D2 cells, calcium flux, dopamine EC80 | AID 485344 | 2% of 340,000 active | P14416 | inhibition, % at 10 µM; in the data active = inhibition above about 30%; inactive = below that, where a call was filed
#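 HEK293 T-REx D2 cells, tet-induced, calcium dye no-wash. Cpd pintool add, 180 s kinetic, then EC80 DA, 180 s kinetic. Ca flux read.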
# D2 ag-2: human D2 receptor agonism in beta-arrestin assay | DiscoveRx PathHunter D2 beta-arrestin, luminescence, 90 min; 100% = 57 uM dopamine signal | AID 624465 | activation, % (no concentration beside the values) | P14416 | 0.084% of 360,000 active; in the data active = activation above about 40%; inconclusive = between about 15% and that limit
#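 Agonist mode: compounds alone added to overnight-plated D2 PathHunter cells for 90 min at 37 C, with 57 uM final dopamine (EC100) defining full response. Beta-arrestin recruitment detected by chemiluminescent reagent, read after 1 h at ambient temperature.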
# D2 PAM-2: potentiates the human D2 dopamine receptor allosterically. 0.23% of 360,000 active. DiscoveRx D2 beta-arrestin cells, luminescence, 90 min; 100% = 57 uM dopamine signal. potentiation, % (concentration not given with the values); in the data active = potentiation above about 50%; inconclusive = mostly about 30% to 49%
#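 PathHunter beta-arrestin assay in DiscoveRx D2 cells. Compounds were added with an EC20 of dopamine (50 nM final) for 90 min at 37 deg C. Luminescence was read 1 h after detection reagent, with 57 uM dopamine as the EC100 control.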
# A number is an active result; – = inactive; ? = inconclusive; · = no result given; ! = not active in a repeat. In the library only some 2.4% were active in any assay of this set; here they are far more common.
SMILES,D2 PAM-1,D2 ag-1,D2 antagonist,D2 ag-2,D2 PAM-2
Cc1ccc(NC(=O)CC2Oc3ccccc3NC2=O)cc1C (stereo not given),–,–,·,·,·
COc1cc(-c2nc(C(=O)NC3CCN(Cc4ccccc4)CC3)cc3c2[nH]c2ccccc23)cc(OC)c1OC,–,–,74,–,–
O=C(Nc1ccccc1N1CCOCC1)c1cccc(NS(=O)(=O)c2ccc(F)c(F)c2)c1,–,–,48,–,–
Cc1ccc(C(=S)N2CCN(Cc3ccccc3)CC2)s1,–,–,50.0,–,–
Cc1cc(C)cc(NC(=O)CSc2oc(-c3cccs3)nc2S(=O)(=O)c2ccccc2)c1,–,–,·,·,·
COc1ccc(C(CNC(=O)c2cccc(S(=O)(=O)Nc3ccccc3OC)c2)N2CCCC2)cc1 (stereo not given),–,–,–,–,–
COc1ccc(NC(=O)CCS(=O)(=O)c2ccc3c(c2)n(C)c(=O)c(=O)n3C)cc1Cl,–,–,·,·,·
COc1cccc(OC)c1OCCOCCN1CCN(C)CC1,–,–,68,–,–
CCc1ccc2oc(-c3ccc(C)c(NC(=O)c4ccc(C#N)cc4F)c3)nc2c1,–,–,·,·,·
CCOc1ccc(NC(=O)NCc2ccccn2)cc1,–,–,–,–,–
Oc1c(CN2CCN(c3ccccc3)CC2)cc(Br)c2cccnc12,–,–,59,–,–
CC1=C(C(=O)OCc2ccccc2)C(c2ccccc2)NC(=O)N1 (stereo not given),–,–,–,–,53
Cc1sc2nc(C3CC3)nc(SCC(=O)NCc3ccco3)c2c1C,–,–,–,–,–
CCOC(=O)c1[nH]cnc1C(=O)N1CCN(C(=O)OC(C)(C)C)CC1,–,–,31.5,–,–
CCOc1ccc(N(CC)S(=O)(=O)N2CCCC(C(=O)NCc3ccccc3Cl)C2)cc1 (stereo not given),–,–,·,·,·
Cc1ccc(C(=O)Nc2cccc(C(=O)N/N=C/c3ccc(F)cc3)c2)cc1,–,–,31,–,–
c1ccc(-c2cc3nc(NCC4CC4)nc(NCC4CCCCC4)c3s2)cc1,·,·,·,41,–
CCOc1ccc(NC(=O)C2CCC(CNc3c(N4CCC(C)CC4)c(=O)c3=O)CC2)cc1 (stereo not given),–,–,31,–,–
CC(=O)SCC[N+](C)(C)C,–,–,36,–,–
O=c1onc(-c2ccc(Cl)cc2Cl)n1-c1cccnc1,–,–,–,59.9,59.3
O=C(CN(C1CCCCC1)S(=O)(=O)c1ccccc1)NCc1ccco1,47,–,–,–,–
CC(C(=O)Nc1ccc(N2CCOCC2)cc1)N1C(=O)c2ccccc2C1=O (stereo not given),–,–,–,–,–
CCCCn1c(=N)c(S(=O)(=O)c2ccc(C)cc2)cc2c(=O)n3cc(C)ccc3nc21,–,–,·,·,·
O=C(/C=C\c1ccc(-c2ccccc2)o1)c1ccccc1,·,·,·,–,–
CCc1ccccc1NC(=O)CN1C(=O)c2cccnc2Oc2ccc(Cl)cc21,–,–,·,·,·
SMILES,D2 PAM-1,D2 ag-1,D2 antagonist,D2 ag-2,D2 PAM-2
CSc1ccc(C#N)cc1NC(=O)c1ccccc1C,–,–,51,–,–
COc1ccc(/C=C/C(=O)O/N=C(\N)c2ccccc2)cc1OC,–,–,–,–,52
COc1cc(C(=O)O/N=C2/C=C(C)C(=O)C=C2C)cc(OC)c1OC,–,–,–,?,–
COc1cc(OC)c2c(C)cc(=O)oc2c1C(CCN1CCOCC1)c1ccc2c(c1)OCO2 (stereo not given),–,–,–,–,–
COc1ccc(-c2cc3c(=O)n(CC(=O)NCc4ccc(Cl)cc4)ncn3n2)cc1,–,–,–,–,–
FC(F)(F)c1ccccc1NC(=S)N1CCCC1,–,–,–,–,–
Cc1ccc2c(c1)C(c1ccccc1)N(C(=O)COc1ccc(Cl)cc1Cl)CC(=O)N2 (stereo not given),–,–,·,·,·
Cc1ccc(/C=N/NC(=O)C2CC(=O)N(c3ccccc3)C2)s1 (stereo not given),–,–,–,–,–
COc1ccc(-n2c(-c3ccc(C)cc3)cc3c2CC(C)(C)CC3=O)c(OC)c1,–,–,·,·,·
CN(CC1CCOCC1)C(=O)c1ccc2nc(Cc3cccc(Cl)c3)oc2c1,–,·,·,–,–
COc1cccc(-c2nc3ccccc3s2)c1O,–,–,–,–,–
COc1cc(C(=O)Nc2ccc(S(=O)(=O)NC(C)(C)C)cc2)cc(OC)c1OC,–,–,–,–,–
COc1ccccc1/C=C/CN1CCC(Oc2ccc(C(=O)N3CCCC3)cc2)CC1,–,–,47,–,–

# Assay outcomes from PubChem.
